Shown are actives, neighbours in structure and some others; about 19% of the full set was active somewhere.
Pf growth 96h – P. falciparum growth inhibition at 96 hour, primary screen for plastid delayed-death inhibitors; P. falciparum luciferase reporter growth, 96 h; Potency, µM (highest dose often 28.7 µM), for inactives: at the highest dose activity change, negative = inhibition, actives largely listed as inhibitors; hit rate 6.9% among 320,000; further: potency means the concentration at half of the fitted maximal effect; on the % scale 0 is the no-effect control and ±100 the full control effect
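Erythrocytes infected with luciferase-expressing P. falciparum were dispensed at 2% hematocrit and 0.05% parasitemia (final), then incubated with compounds 96 hours at 37 C in 5% CO2. Luminescence after detection reagent addition reported growth.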
Shiga toxin inh – Shiga toxin inhibition | inhibition, % at 38.7 µM | hit rate 9.2% among 290,000 | Vero cells, Shiga toxin protein synthesis inhibition reporter; in the data active means inhibition mostly above about 28%, no sharp cut-off; inactive means mostly below about 43%; further: 0% is about no effect
Lassa entry inh – Lassa virus entry inhibition; Lassa virus pseudotype entry inhibition, cell reporter; Potency, µM (titrated, usually from 37.9 µM), for the others: top-dose activity change, negative = inhibition, hits mostly inhibitors; hit rate 1.2% among 300,000; AID 540256; calls by dose curve; tested in HEK293 cells; further: potency means the concentration at half of the fitted maximal effect; on the % scale 0 is the no-effect control and ±100 the full control effect; nearly all actives have a fitted effect of over 50% in size
MARV entry inh – Marburg virus entry inhibition; Marburg virus pseudotyped entry inhibition, cell reporter; Potency, µM (highest dose often 37.8 µM), for inactives: top-dose activity change, negative = inhibition, most hits filed as inhibitors; hit rate 1.8% among 300,000; AID 540276; calls by dose curve; tested in HEK293 cells; further: potency means the concentration at half of the fitted maximal effect; on the % scale 0 is the no-effect control and ±100 the full control effect
Pf growth 48h – inhibits P. falciparum growth in the first generation, 48 h. hit rate 5.9% among 310,000. Potency, µM (titrated, usually from 28.7 µM), for the others: top-dose activity change, negative = inhibition, usual class: inhibitors. P. falciparum luciferase growth in erythrocytes, 48 h. AID 504832; further: potency means the concentration at half of the fitted maximal effect; on the % scale 0 is the no-effect control and ±100 the full control effect
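Compounds are pin-transferred into medium, infected erythrocytes (2% hematocrit, 0.1% parasitemia final) are added, and plates sit one parasite generation at 37 C in 5% CO2. Detection reagent is then added and luminescence measured.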
CHX counter – counter-screen for Shiga toxin inhibitors: cycloheximide protein synthesis inhibition | hit rate 12% among 300,000 | max response, % | cell reporter, cycloheximide protein synthesis inhibition counterscreen | AID 2314; in the data active means max response mostly above about 13%, no sharp cut-off; inactive means mostly below about 14%; further: read at 38.3 µM for the half of the compounds with a filed dose; 0% is about no effect
* marks the source's active call; other numbers are inactive results; ? = inconclusive; . = not tested or not shown; [ ] = remark or other dose. Unless noted, the call rests on the fitted dose curve; in most records, active means well fitted inhibition curve with a large enough effect; inconclusive means small, poorly fitted or top-dose-only effect, or another doubt; inactive means no such curve, though single readings can be large or run the other way.

SMILES	Pf growth 96h	Shiga toxin inh	Lassa entry inh	MARV entry inh	Pf growth 48h	CHX counter
Cc1cc(/C=C2\SC(=Nc3ccccc3)NC2=O)c(C)n1-c1ccc(S(N)(=O)=O)cc1	?	-16	?	8.9µM*	4.1µM*	-1
O=C1c2nc3cc(-c4ccccc4)[nH]n3c(=O)c2CN1Cc1ccccc1	26%	-11	.	.	4%	1
S=C1NC2(CCCCC2)NN1c1ccccc1	-1%	15	-28%[46.1 µM]	?	2%	5
CC(Sc1ccccn1)C(=O)Nc1ccccc1 (stereo not given)	?	76*	47%[14.3 µM]	17%	60%	40*
Cc1ccccc1NC(=O)Cc1nc(COC(=O)c2ccc(Cl)c(S(N)(=O)=O)c2)cs1	13µM*	.	?	-6%	?	.
O=C(c1ccc(Cl)cc1)C1CCCN(Cc2cccn2-c2cccnc2)C1 (stereo not given)	1%	-3	0%	-39%[46.1 µM]	24%	-2
CCOc1cccc(-c2c(C(=O)N/N=C(\C)c3ccccn3)nnn2-c2nonc2N)c1	3.7µM*	-5	.	.	?	-9
Cc1ccc(N2C(=O)c3ccccc3C2Nc2ccccc2F)nc1 (stereo not given)	?	55*	.	.	.	32*
CCN1C(=O)NC(=O)/C(=C\c2cn(CC(=O)N3CCCCC3C)c3ccccc23)C1=O (stereo not given)	6.6µM*	-10	-5%[46.1 µM]	-12%[46.1 µM]	-9%	-1
Nc1ccc(C(=O)N/N=C/c2sc(N3CCOCC3)nc2-c2ccccc2)cc1	?	21	-18%	?	?	15
c1ccc(CNC2CN3CCC2CC3)cc1 (stereo not given)	.	.	2%[46.1 µM]	-7%[46.1 µM]	.	.
CC(C)NCCCOc1ccc(Cl)cc1Br	?	36*	4%	?	?	31*
O=C(CN1C(=O)CCC1=O)Nc1ccc(Br)cc1	12%	36	-10%	0%	0%	-3
COC(=O)C1=C(c2cccc(C#N)c2)C[C@@H]2CC[C@H]1N2C(=O)NCCOc1ccccc1Cl	?	.	.	.	13µM*	.
Oc1ccc(Br)cc1CN1CCN(c2ccccc2)CC1	63%	-8	?	?	1.7µM*	-4
CCCCn1c(N)c(N(CCOC)C(=O)CCCc2cccs2)c(=O)[nH]c1=O	2%	.	9%	15%	6%	.
O=C(NCc1ccccc1)c1cnc(Cl)c(Cl)c1	29%	20	-15%	11%[46.1 µM]	26%	23*
O=C(CCl)N=c1sccn1Cc1ccccc1Cl	0.74µM*	17	?	?	0.26µM*	9
Cc1cc(O)c2c3c(c(=O)oc2c1)CCC(C)C3 (stereo not given)	?	5	.	.	?	6
Cc1nc(Nc2nc3ccccc3o2)nc(C)c1C(=O)Nc1ccc(F)cc1	17%	-5	.	.	8%	-4
Cc1ccc(S(=O)(=O)N(CC(=O)N2CCc3ccccc3C2)c2ccc(Cl)c(Cl)c2)cc1	?	-12	?	?	10µM*	-2
Cc1ccc(-n2[nH]c(C)c(C=Nc3cc(C)ccn3)c2=O)cc1	7.4µM*	-3	0%	1%[46.1 µM]	35%	8
CCOc1ccc(NC(=S)NC(=O)/C=C/c2ccc(C)cc2)c([N+](=O)[O-])c1	64%	11	?	?	7%	15
COc1ccc2c(c1)O[C@@H](c1cccc(C(F)(F)F)c1)[C@H](OC(=O)Nc1cc(OC)c(OC)c(OC)c1)C2=O	.	.	.	2%[14.2 µM]	.	.
COc1ccc(OC)c(-c2cc(C(=O)Nc3c(C)n(C)n(-c4ccccc4)c3=O)no2)c1	88%	-12	-17%	-21%	3%	-2
SMILES	Pf growth 96h	Shiga toxin inh	Lassa entry inh	MARV entry inh	Pf growth 48h	CHX counter
Cc1ccc(C(=O)NC(C)(COc2nonc2C)COc2nonc2C)cc1	.	-23	-1%	-4%	12µM*	-2
CCOC(=O)c1nnn(-c2nonc2N)c1CS(=O)(=O)c1ccccc1	12µM*	-18	-2%	-16%	1%	1
c1ccc(CN2CCN(Cc3ccc4ccccc4c3)CC2)cc1	0.93µM*	15	-4%	-17%	?	8
Cc1ccccc1C(=O)Nc1nnc(-c2ccco2)s1	3%	69*	4.1µM*	1.3µM*	426%	38*
COc1cccc(NC(=O)C2CC(=O)N(Cc3ccco3)C2)c1 (stereo not given)	-23%	.	.	.	-4%	.
Cc1nc2c(-c3ccccc3)cnn2c(N2CCOCC2)c1C	180%	98*	0%	?	187%	47*
O=c1oc(Nc2ccc(F)cc2)nc2ccccc12	?	81*	-20%	-12%	15%	17*
O=C(CN1CCN(CC(=O)Nc2ccc(-c3ccccc3)cc2)CC1)Nc1ccc(F)cc1	0%	-16	0%[46.1 µM]	9%[46.1 µM]	-15%	-7
NC(=O)Cn1cc(/C=N\NS(=O)(=O)c2cccc([N+](=O)[O-])c2)c2ccccc21	-11%	-8	0%	6%	3%	1
CC(=O)/C=C1/C(=O)Nc2ccccc21	2%	-8	.	.	-23%	-12
Cc1cccc(CN2CCC(Oc3ccc(C(=O)N4CCCCC4)cc3)CC2)c1	9.3µM*	5	.	.	?	-1
O=C(CNC(=O)c1sc2ccccc2c1Cl)NCc1cccnc1	?	17	?	?	?	6
Cc1ccc2cc(CN(Cc3nnnn3C3CCCCC3)CC3CCCO3)c(=O)[nH]c2c1 (stereo not given)	-10%	-16	-20%	?	?	-3
COc1ccc(C2=C(C=C(C#N)C#N)C(c3ccccc3C)c3ccccc3O2)cc1OC (stereo not given)	?	-5	?	?	9.3µM*	1
COC(=O)c1cc(=O)n(CCc2ccccc2)c(=Nc2ccc(F)cc2)s1	4.1µM*	7	.	.	?	1
Cc1ccc(NS(=O)(=O)c2ccc3c(c2)NC(=O)CCS3)c(Cl)c1	?	-3	?	-39%[46.1 µM]	4.7µM*	-1
COCCNC(=O)C(OC(=O)c1cc2oc(C)cc2n1C)C(C)C (stereo not given)	?	-18	-4%	1%	-9%	-2
CCOC(=O)C1C(=O)N(C)C2(C)CC1c1ccccc1O2 (stereo not given)	?	-4	13%	9%	7%	-3
CC1CCCCN1CCNC(=O)C1CC(=O)N(c2ccc(F)c(Cl)c2)C1 (stereo not given)	47%	12	19%	-3%	?	-4
O=C(COc1cccnc1[N+](=O)[O-])c1c[nH]c2ccccc12	16%	26	.	.	6%	20*
CS(=O)(=O)c1ccc(NCCc2ccccn2)c([N+](=O)[O-])c1	-18%	24	6%	5%[46.1 µM]	-10%	-3
COc1ccccc1C(=O)Nc1ccc(S(=O)(=O)N2CCCCC2c2cccnc2)cc1 (stereo not given)	3.3µM*	-7	.	.	?	9
O=C(O)COc1ccc2occ(C(=O)c3ccccc3)c2c1	.	1	?	22%	3%	-3

Screening results as filed in PubChem.
